In PubChem BioAssay (NCATS):
Several values for one entry are separate records, joined by “and”; a condition that tells them apart may be missing. Equal entries are not always repeated. Inconclusive results are not listed. Values without a mark were called inactive. Activity calls are given as the source filed them.

Biological target: Glucocorticoid receptor (Homo sapiens) (UniProt P04150)
Test: qHTS assay for small molecule agonists of glucocorticoid receptor signaling (AID 588532; active means well fitted curve in the direction sought with a large enough effect in the signal ratio, with a control signal flat; the % refers to the signal ratio;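 further: 100% = dexamethasone at 0.1 µM and 0% = DMSO only wells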)
Conditions: HeLa MMTV-bla, beta-lactamase ratio, agonist, 18 h; hits give high values; percent of dexamethasone control, DMSO zero
Summary of the method: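 Agonist-mode qHTS: GRE-driven beta-lactamase in HeLa cells exposed 18 h to titrated compounds (up to 92 uM), then CCF4 ratio read after 2 h at RT; Hill-fitted EC50, efficacy relative to 0.1 uM dexamethasone.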

Glucocorticoid receptor (Homo sapiens), sequence (P04150 whole entry, looked up): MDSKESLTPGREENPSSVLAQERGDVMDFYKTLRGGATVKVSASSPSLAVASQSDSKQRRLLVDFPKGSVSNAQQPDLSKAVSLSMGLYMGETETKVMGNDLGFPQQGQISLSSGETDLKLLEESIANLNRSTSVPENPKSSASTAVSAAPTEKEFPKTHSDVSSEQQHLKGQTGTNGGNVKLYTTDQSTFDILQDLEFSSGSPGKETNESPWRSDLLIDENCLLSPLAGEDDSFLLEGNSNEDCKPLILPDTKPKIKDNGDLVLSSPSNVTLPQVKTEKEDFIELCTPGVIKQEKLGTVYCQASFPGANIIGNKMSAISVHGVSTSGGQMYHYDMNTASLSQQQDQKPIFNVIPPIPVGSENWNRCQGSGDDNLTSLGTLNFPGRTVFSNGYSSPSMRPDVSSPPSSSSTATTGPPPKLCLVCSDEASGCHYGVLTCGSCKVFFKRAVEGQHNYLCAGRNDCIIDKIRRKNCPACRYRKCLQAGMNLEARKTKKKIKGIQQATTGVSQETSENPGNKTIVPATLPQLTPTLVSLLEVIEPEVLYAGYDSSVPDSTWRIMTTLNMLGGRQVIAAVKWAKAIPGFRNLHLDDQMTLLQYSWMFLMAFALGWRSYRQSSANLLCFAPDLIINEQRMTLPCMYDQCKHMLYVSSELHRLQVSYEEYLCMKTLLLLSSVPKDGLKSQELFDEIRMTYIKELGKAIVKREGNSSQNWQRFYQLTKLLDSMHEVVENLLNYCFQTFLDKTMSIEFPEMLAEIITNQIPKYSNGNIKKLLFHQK

Which activation does the source give for `Cc1ccco1` here?
The activation was -1.2%.

For `Cc1cccc(C)c1[N+](=O)[O-]`, which activation is on record?
Its activation is 4.67% and -8.43%.

`CCN(CC)c1cccc(O)c1` was tested. Which activation did it give?
Its activation is -1.18%.

For `CC/C(C)=N/O`, which activation is on record?
Its activation is 3.82%.

`O=C(O)c1ccc(Cl)cc1Cl` was tested. Which activation did it give?
The activation was -5.78%.

With `CC(C)Nc1ccccc1` as the compound, how does the activation read?
Its activation is -8.21%.

Which activation does the source give for `CCCCCO` here?
Its activation is 4.01%.

For `OC1CCCC1`, which activation is on record?
The activation was 0.774%.

With `C=C(C)OC(C)=O` as the compound, how does the activation read?
The activation was -3.17%.

`CSc1ccc(C=O)cc1` was tested. Which activation did it give?
Its activation is -2.41%.

Which activation does the source give for `Cc1ccccc1C(=O)O` here?
The activation was -5.56%.

`CC(C)N=C=NC(C)C` was tested. Which activation did it give?
The activation was 4.13%.

For `CC(C)CO`, which activation is on record?
Its activation is -3.71%.

`Cc1ccc2ccccc2c1[N+](=O)[O-]` was tested. Which activation did it give?
Its activation is -8.32%.

Which activation does the source give for `Cc1ccc2nc(-c3ccc(N)cc3)sc2c1S(=O)(=O)O` here?
Its activation is 22.8%.

`CNC(=O)c1ccccc1` was tested. Which activation did it give?
The activation was -1.59%.

With `O=C(O)c1cc(Cl)cc(Cl)c1` as the compound, how does the activation read?
The activation was -5.57%.

Which activation does the source give for `CO[Si](CCCNCCC[Si](OC)(OC)OC)(OC)OC` here?
Its activation is 5.31%.

For `CC(=O)C1(C)CC2=C(CCCC2(C)C)CC1C` (stereo unspecified), which activation is on record?
The activation was -5.53%.

With `CCOCCO` as the compound, how does the activation read?
Its activation is -1.34%.

Which activation does the source give for `NC(=O)CCCCC(N)=O` here?
Its activation is -2.82%.

`C=C(C)C(=O)OCC(C)O` (stereo unspecified) was tested. Which activation did it give?
The activation was -4.2%.

For `Cc1ccc(C)c([N+](=O)[O-])c1`, which activation is on record?
The activation was -1.28%.

For `Nc1ccc([N+](=O)[O-])c(N)c1`, which activation is on record?
The activation was -8.8%.

How did the activation turn out when `CCOc1ccccc1N` was run?
Its activation is -6.27%.

How did the activation turn out when `CC1(N)CCC(C(C)(C)N)CC1` (stereo unspecified) was run?
The activation was 7.57%.

For `C=CCn1c(=O)n(CC=C)c(=O)n(CC=C)c1=O`, which activation is on record?
The activation was -0.0268%.

Which activation does the source give for `CC1=C(/C=C/C(C)=C/C=C/C(C)=C\C=O)C(C)(C)CCC1` here?
Its activation is 1.42%.

With `O=Cc1ccc(C(=O)O)cc1` as the compound, how does the activation read?
The activation was 3.49%.

For `Nc1nc(CC(=O)O)cs1`, which activation is on record?
Its activation is 1.59%.

Biological target: Glucocorticoid receptor (Homo sapiens) (UniProt P04150)
Test: qHTS assay for small molecule antagonists of glucocorticoid receptor signaling (AID 588533; active means well fitted inhibition curve with a large enough effect in the signal ratio, with a control signal flat, not every such curve was filed as active; the % refers to the signal ratio;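 further: cells stimulated with 2 nM dexamethasone as agonist; on the % scale 0 is the no-effect control and ±100 the full control effect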)
Conditions: HeLa MMTV-bla, GRE beta-lactamase ratio, antagonist mode, 18 h; series mostly up to 76.8 µM
Summary of the method: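 Antagonist-mode qHTS: compound titrations added to GRE-bla HeLa cells, then dexamethasone 2 nM final; 18 h, 37 C. CCF4 FRET fluorescence normalized to dexamethasone and DMSO; IC50 from Hill fit.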

How did the outcome turn out when `Cc1ccco1` was run?
The outcome was “inactive”.

For `Cc1ccc(Br)cc1`, which outcome is on record?
The outcome was “inactive”.

For `CC(=O)OCCC(C)C`, which outcome is on record?
The outcome was “inactive”.

`CC/C(C)=N/O` was tested. Which outcome did it give?
Its outcome is “inactive”.

For `NC(=O)c1cccc([N+](=O)[O-])c1`, which outcome is on record?
The outcome was “inactive”.

How did the outcome turn out when `O=C(O)c1ccc(Cl)cc1Cl` was run?
The outcome was “inactive”.

How did the outcome turn out when `c1ccc2n[nH]nc2c1` was run?
Its outcome is “inactive”.

Which outcome does the source give for `Cc1ccc(S(=O)(=O)NC2CCCCC2)cc1` here?
Its outcome is “inactive”.

How did the outcome turn out when `OC1CCCC1` was run?
Its outcome is “inactive”.

For `C=C(C)OC(C)=O`, which outcome is on record?
Its outcome is “inactive”.

`CSc1ccc(C=O)cc1` was tested. Which outcome did it give?
Its outcome is “inactive”.

For `CC(C)N=C=NC(C)C`, which outcome is on record?
Its outcome is “inactive”.

`CC(C)CO` was tested. Which outcome did it give?
The outcome was “inactive”.

`Cc1ccc2ccccc2c1[N+](=O)[O-]` was tested. Which outcome did it give?
Its outcome is “inactive”.

How did the outcome turn out when `O=C(O)c1ccccc1C(=O)O` was run?
The outcome was “inactive”.

For `Nc1ccccc1[N+](=O)[O-]`, which outcome is on record?
The outcome was “inactive”.

How did the outcome turn out when `CO[Si](CCCNCCC[Si](OC)(OC)OC)(OC)OC` was run?
Its outcome is “inactive”.

`CCOCCO` was tested. Which outcome did it give?
Its outcome is “inactive”.

`NC(=O)CCCCC(N)=O` was tested. Which outcome did it give?
Its outcome is “inactive”.

How did the outcome turn out when `Nc1ccc([N+](=O)[O-])c(N)c1` was run?
The outcome was “inactive”.

How did the outcome turn out when `CCOc1ccccc1N` was run?
The outcome was “inactive”.

With `Cc1ccc2ncccc2c1` as the compound, how does the outcome read?
Its outcome is “inactive”.

With `C=CCn1c(=O)n(CC=C)c(=O)n(CC=C)c1=O` as the compound, how does the outcome read?
The outcome was “inactive”.

For `Nc1c(Cl)cc(Cl)cc1Cl`, which outcome is on record?
The outcome was “inactive”.

With `Nc1nc(CC(=O)O)cs1` as the compound, how does the outcome read?
The outcome was “inactive”.

With `CC(O)CC(C)O` (stereo unspecified) as the compound, how does the outcome read?
The outcome was “inactive”.
